Screen size: about 13,000 compounds; about 3,200 (25%) showed an effect of 50% or more. Some of the results follow.
tested on: P. falciparum stage V gametocytes; parameters: BacTiter-Glo ATP luminescence viability of purified stage V gametocytes in 384-well plates, per cent inhibition versus DMSO; conditions: 48 h, 5 µM; inhibitor

| SMILES | % Inhibition [%] |
| --- | --- |
| CN(CCCN(C)c1cc(NC(=O)c2ccc(F)cc2)ccn1)Cc1cccc(O)c1 [TCMDC-134954] | -6.57 |
| c1csc(-c2nc(N3CCCCC3)ncc2-c2ccsc2)n1 [TCMDC-125370] | 9.865 |
| Cc1cc(C(=O)NCc2ccc(-c3c(C)noc3C)cc2)n(-c2ccccc2)n1 [TCMDC-133780] | 16.41 |
| N#Cc1c(N)nc(SCC(=O)Nc2cc(C(F)(F)F)ccc2Cl)c(C#N)c1-c1cccs1 [TCMDC-123750] | -5.622 |
| CS(=O)(=O)CCNCc1cccc(-c2ccc3c(Nc4ccc(Oc5ccccc5)cc4)ccnc3c2)c1 [TCMDC-138477] | 27.24 |
| Cc1cccc2nc(-c3ccc(-c4cccc(CN5CCN(c6ccncc6)CC5)c4)s3)[nH]c12.O=C(O)C(F)(F)F [TCMDC-132917] | 20.85 |
| NCc1ccc(-c2ccc3c(N)nccc3c2)cc1 [TCMDC-133718] | 107.3 |
| CCC1(CC)N=C(N)N=C(N)C1c1ccc(Cl)c(Cl)c1 (stereo not drawn) [TCMDC-137597] | 8.83 |
| FC(F)(F)c1ccc2[nH]c(-c3ccc(-c4ccc(CNCCc5ccncc5)cc4)cc3)nc2c1.O=C(O)C(F)(F)F [TCMDC-132852] | -64.17 |
| Nc1ccc(-c2nc3c(ccc4ccccc43)[nH]2)cc1 [TCMDC-124395] | 24.31 |
| O=C(c1ccc([N+](=O)[O-])o1)N1CCC(c2cn(Cc3cccc(F)c3)c3ccccc23)CC1 [TCMDC-124804] | 44.33 |
| CCCN(CCCCCCN(CCC)CCc1ccc(O)c(O)c1)CCc1ccc(O)cc1 [TCMDC-131259] | -3.325 |
| CCN1CCN(c2cc(C)c3cc(NC(=O)c4cccc(Cl)c4)ccc3n2)CC1 [TCMDC-125580] | 30.18 |
| c1csc(-c2nc(NCC3CCCO3)ncc2-c2ccsc2)n1 (stereo not drawn) [TCMDC-125365] | 7.159 |
| CCCCCCCN1CC[C@@H](CCCc2ccnc3ccc(OC)cc23)[C@@H](CNC)C1 [TCMDC-139875] | 105.4 |
| COc1ccc(CCNCCCCCCNCCc2ccc(Cl)c(Cl)c2)cc1OC [TCMDC-131275] | 106.4 |
| COc1cc(C(=O)NC2CC(C)(C)N(C)C(C)(C)C2)ccc1-c1cc2cc(Cl)c(Cl)cc2[nH]1 [TCMDC-139227] | 47.65 |
| Fc1ccc(-c2cc3ncnc(N4CCN(CCN5CCCC5)CC4)c3s2)cc1 [TCMDC-125053] | 6.032 |
| CC(C)c1ccc(CN2CCC(CNC(=O)c3cc(-c4ccc(N(C)C)cc4)cs3)C2)cc1 (stereo not drawn) [TCMDC-134440] | 77.06 |
| Oc1ccc(CCCNc2nc(NCc3ccccc3-c3ccccc3)nc(NC3CCNCC3)n2)cc1 [TCMDC-133389] | 58.76 |
| CCC1(C)N=C(N)N=C(N)N1c1ccc(Cl)cc1 (stereo not drawn) [TCMDC-132039] | 4.957 |

| SMILES | % Inhibition [%] |
| --- | --- |
| Oc1ccc2ccccc2c1CNCC1CCCCC1 [TCMDC-137608] | 2.485 |
| CC(C)c1sc(N2CCN(C)CC2)nc1C(=O)NCCc1cccc(Cl)c1 [TCMDC-134297] | 6.593 |
| CCOC(=O)c1[nH]c(-c2ccccc2)nc1NC(=S)NC1CCCCC1 [TCMDC-131430] | 5.591 |
| N[C@@H](CCNC1CCN(c2cccc(C(F)(F)F)c2)CC1)Cc1ccc(F)c(F)c1 [TCMDC-132301] | 119.6 |
| COc1ccc(C)cc1NC(=O)CSc1nc2cccnc2n1C1CCCCC1 [TCMDC-123649] | 3.671 |
| O=C(N[C@H]1CCN(Cc2ccc(OCCN3CCCC3)c(Cl)c2)C1)c1ccc(Cl)c(Cl)c1 [TCMDC-140273] | 27.77 |
| CN(C)CCCOc1cc(NC(=O)Nc2ccc(-c3ccncc3)c3ccccc23)ccc1I [TCMDC-139136] | 21.74 |
| O=C(Cc1cnc[nH]1)Nc1cccc(-c2ccc(-c3nc4ccc(F)cc4[nH]3)cc2)c1 [TCMDC-136946] | 4.671 |
| CC(Cc1ccc(OCCCCOc2ccccc2)cc1)NCCCN1CCOCC1 (stereo not drawn) [TCMDC-140018] | 107.6 |
| CC(C)C[C@H](Nc1ccnc(NCC2CCCCC2)n1)C(=O)NCCOc1ccccc1 [TCMDC-134712] | 15.38 |
| CN(CCCN(C)c1cc(NC(=O)c2cccc(F)c2)ccn1)Cc1cccc(O)c1 [TCMDC-134952] | -21.83 |
| CCN1CC=C(c2c[nH]c3ccccc23)CC1 [TCMDC-124447] | -15.41 |
| O=C(NCCN1CCC(NC(=O)c2ccc(-c3ccccn3)s2)CC1)c1ccc(Cl)c(Cl)c1 [TCMDC-141947] | -22.55 |
| Cc1ccc(C(O)CNc2ccnc(Nc3cccc(-c4csc(C)n4)c3)n2)cc1 (stereo not drawn) [TCMDC-136570] | 6.544 |
| Cc1cc(C)c(C)c(OCCCON2C(N)=NC(N)=NC2(C)C)c1C [TCMDC-131791] | -4.975 |
| COc1cc(C(=O)NCCCN2CCN(c3cc(Cl)ccc3OC)CC2)ccc1-c1nc2cc(Cl)c(Cl)cc2[nH]1 [TCMDC-140079] | 4.425 |
| O=C(C=Cc1ccc(-c2ccccc2)cc1)N1CCC(CCN2CCC(c3c[nH]c4ccccc34)CC2)CC1 [TCMDC-139941] | 105.7 |
| COc1ccc(Nc2nccc(N3CCC(NC(=O)c4cccc(C#N)c4)C3)n2)cc1 (stereo not drawn) [TCMDC-133609] | -14.42 |
| CN(C)c1ccc(C2(c3ccccc3)N=C(N)N(CCCc3ccccc3)C2=O)cc1 (stereo not drawn) [TCMDC-136715] | -12.92 |
| Nc1nc(N)c2c(ccc3ccccc32)n1 [TCMDC-131942] | 19.03 |
| COCCCNC(=O)c1ccc(O)c(-c2cc(Cl)cc(Cl)c2)c1 [TCMDC-140158] | -17.86 |

| SMILES | % Inhibition [%] |
| --- | --- |
| COc1ccc(CN2CCCC(Nc3ccc(F)c(F)c3)C2)c(O)c1 (stereo not drawn) [TCMDC-124607] | 5.364 |
| Cc1cnn(-c2cccc(C(=O)NC3CCC(CCN4CCc5ccc(C#N)cc5CC4)CC3)c2)c1 (stereo not drawn) [TCMDC-139818] | -20.34 |
| OC(COc1ccccc1-c1nc2ccccc2o1)CN1CCCN(CCc2ccccc2)CC1 (stereo not drawn) [TCMDC-141430] | 28.2 |
| Cn1nc(-c2cccc(CNCc3ccccc3)c2)c2cnc(NC3CCCC3)nc21 [TCMDC-134839] | -3.994 |
| CCCCN1Cc2c(n(CC(=O)Nc3ccccc3)c3cc(-c4ccccc4)nn3c2=O)C1=O [TCMDC-125585] | -0.9231 |
| CC(C)CCNc1nc(NCc2ccccc2)c2cc(O)ccc2n1 [TCMDC-138436] | 91.5 |
| Cc1noc(C)c1-c1cccc(CNCc2cccc(-c3cccc(-c4nc5cc(C(F)(F)F)ccc5[nH]4)c3)c2)c1.O=C(O)C(F)(F)F [TCMDC-133053] | -28.51 |
| CCc1ccc(CN2CCC(CNC(=O)c3cc(-c4ccccc4Cl)cs3)C2)cc1 (stereo not drawn) [TCMDC-134433] | 74.35 |
| N#Cc1ccc(CNCCCCCCCNCc2ccc(-c3ccccc3)cc2)cc1 [TCMDC-140407] | 71.46 |
| CC(O)C1CCCCN1C(=O)c1cccc(-c2cccc(-c3nc4cc(F)ccc4[nH]3)c2)c1 (stereo not drawn) [TCMDC-132339] | 25.33 |
| CCC(C)NS(=O)(=O)c1ccc2nc(Nc3ccc(C)c(Cl)c3)n([C@H](C)C(C)(C)C)c2c1 (stereo partly drawn) [TCMDC-136238] | 38.05 |
| O=S(=O)(NCCN1CCCC1)c1ccc(-c2cccc(CNCc3ccc(F)cc3)c2)s1 [TCMDC-132273] | 98.81 |
| CC[C@H]1CN2CC[C@H]1C[C@H]2[C@H](O)c1cc(-c2ccc3ccccc3c2)nc2ccc(OC)cc12 [TCMDC-141213] | 91.14 |
| Fc1ccc2nc(-c3cccc(-c4cccc(CNCCc5ccncc5)c4)c3)[nH]c2c1 [TCMDC-132857] | -45.49 |
| COc1ccc(-c2cccc(NC(=O)c3ccc(C#N)cc3)c2)cc1CN1CCCN(C)CC1 [TCMDC-132609] | -22.05 |
| COc1ccc(Br)cc1/C=C/C(=O)Nc1cccc(C2CCN(C)CC2)c1 [TCMDC-133709] | 17.69 |
| Cc1cc(NCCC(=O)NCCOc2ccccc2)nc(NCCc2ccc(F)cc2)n1 [TCMDC-134865] | 48.39 |
| N=C(N)NCCN(Cc1ccccc1)c1ccc(Cl)cc1 [TCMDC-131838] | 72.85 |
| O=C(NCCCCN1CCC(c2ccc3c(c2OCc2ccccn2)CCCC3)CC1)c1ccc(NC(=O)c2ccc(Cl)cc2)cc1 [TCMDC-138720] | 101.6 |
| CN1CCN(Cc2c(O)ccc3c(=O)c(Oc4ccc(C(C)(C)C)cc4)c(C(F)(F)F)oc23)CC1 [TCMDC-125699] | 17.84 |
| Cc1cc(C2CCN(CCCCNC(=O)c3ccc(-c4ccc(C(F)(F)F)cc4)cc3)CC2)c(C)cc1OCCOC1CCCCO1 (stereo not drawn) [TCMDC-138802] | -43.58 |

— paper PMC4552634, “A New Set of Chemical Starting Points with Plasmodium falciparum Transmission-Blocking Potential for Antimalarial Drug Discovery” (PLoS ONE, 2015)
